Screening results (PubChem)
BAZ2B block: blocks human BAZ2B | Q9UIF8 | AlphaScreen BAZ2B-H3K14Ac peptide displacement | Potency, µM (series often up to 114 µM), usual class: inhibitors | 360,000 tested, 4.4% active | AID 504333; further: nearly all actives have a fitted effect of over 60% in size
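Multi-concentration screen (max 110 uM) measuring displacement of acetylated histone H3 peptide from BAZ2B by AlphaScreen, using 50 nM protein, 50 nM peptide and 10 ug/mL streptavidin donor plus Ni-chelate acceptor beads.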
L3MBTL1 inh: L3MBTL1 (human) inhibition; Q9Y468; AlphaScreen L3MBTL1–H3K9me1 peptide binding; Potency, µM (highest dose often 57.1 µM), usual class: inhibitors; 230,000 tested, 0.66% active; AID 485360; further: nearly all actives have a fitted effect of over 60% in size
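L3MBTL1 50 nM + b-AHA-H3(1-15)K9me1 75 nM, 30 min RT; compound added, 30 min RT; streptavidin donor/Ni-chelate acceptor beads 10 ug/mL each final, 30 min RT dark; AlphaScreen read.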
G9a block: blocks human histone lysine methyltransferase G9a | Q96KQ7 | G9a H3K9 monomethylation, AlphaScreen, 2 h | Potency, µM (highest dose often 102 µM), most hits filed as inhibitors | 350,000 tested, 8.8% active | AID 504332; further: nearly all actives have a fitted effect of over 75% in size
Target sequence (Q96KQ7 913-1193 limits assumed): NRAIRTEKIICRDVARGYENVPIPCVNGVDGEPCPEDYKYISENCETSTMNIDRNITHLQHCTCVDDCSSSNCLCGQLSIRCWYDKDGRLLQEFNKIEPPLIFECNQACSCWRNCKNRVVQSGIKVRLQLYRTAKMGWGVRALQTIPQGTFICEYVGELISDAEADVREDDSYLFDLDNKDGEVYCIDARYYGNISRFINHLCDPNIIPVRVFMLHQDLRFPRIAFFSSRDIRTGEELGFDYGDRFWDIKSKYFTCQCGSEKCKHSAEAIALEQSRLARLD
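AlphaScreen detection with an anti-monomethyl H3K9 antibody quantified product after a 2 h room-temperature reaction containing 500 nM biotinylated H3K9 peptide, 20 µM SAM and 20 nM enzyme, which had been preincubated 15 min with compound.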
HP1b binding inh: blocks HP1-beta chromodomain binding to methylated histone tails; P83916; AlphaScreen HP1-beta / biotin-H3K9me3 peptide binding; Potency, µM (highest dose often 114 µM), usual class: inhibitors; 390,000 tested, 0.56% active; further: nearly all actives have a fitted effect of over 70% in size
Target sequence (P83916 whole entry, looked up): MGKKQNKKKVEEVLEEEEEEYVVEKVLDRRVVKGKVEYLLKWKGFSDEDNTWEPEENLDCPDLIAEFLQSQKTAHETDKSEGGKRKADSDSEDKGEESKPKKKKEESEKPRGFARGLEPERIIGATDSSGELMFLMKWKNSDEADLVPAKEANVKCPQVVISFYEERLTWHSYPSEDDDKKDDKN
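AlphaScreen: HP1-beta (50 nM) preformed 30 min with biotin-H3(1-18)K9me3 peptide (50 nM) in PBS pH 7.4, 0.01% Tween-20. Compound added for 30 min at RT, then streptavidin donor/nickel chelate acceptor beads (10 ug/mL) for 30 min.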
JMJD2A Tudor: blocks the human JMJD2A Tudor domain; AlphaScreen JMJD2A-Tudor / H3K4me3 peptide binding; Potency, µM (series often up to 114 µM), actives largely listed as inhibitors; AID 504339; 390,000 tested, 4.4% active; further: nearly all actives have a fitted effect of over 50% in size
Numbers stand for hits; 0 = inactive; ? = inconclusive; - = no result shown; ! = repeats disagree; [ ] = remark or other dose. Compounds with a hit are over-represented: about 11% of the library has one in this group of screens. The call rests on the fitted dose curve; in most records, active means well fitted inhibition curve with a large enough effect; inconclusive means small, poorly fitted or top-dose-only effect; inactive means no such curve, though single readings can be large or run the other way.

SMILES	BAZ2B block	L3MBTL1 inh	G9a block	HP1b binding inh	JMJD2A Tudor
COc1ccc(CNC(=O)C2CCNCC2)cc1	0	0	0	0	0
CC(C)Oc1ccc(CNC(=O)c2ccc(CS(=O)Cc3ccccc3Cl)o2)cc1 (centres undefined)	0	-	0	0	0
CC(OC(=O)c1cccc([N+](=O)[O-])c1)C(=O)NCc1ccc2c(c1)OCO2 (centres undefined)	0	-	0	0	0
CC(C)C[C@@H](CNCC(=O)[C@H](CC(C)C)NC(=O)c1[nH]cnc1C(=O)N[C@H](CN)CC(C)C)NC(=O)c1nc[nH]c1C(=O)N[C@@H](Cc1ccccc1)C(=O)O	-	-	-	0	?
COc1ccc(N2CCN(CCCNC(=O)c3cc(Nc4ccccc4OC)nc4ccccc34)CC2)cc1	10µM	-	10µM	?	35.5µM
Oc1c(Br)cc(/C=N/n2c(-c3ccccc3)n[nH]c2=S)c(O)c1Br	0	0	0.4µM	0	4µM
CCOC(=O)C(c1ccccc1)C(Nc1ccc(F)cc1)c1ccccn1 (centres undefined)	0	0	0	0	0
CCC(=Cc1ccc(CC)cn1)CC	?	0	40µM	0	0
CC(=O)NC(Cc1ccccc1)C(=O)NC(Cc1ccccc1)C(=O)O (centres undefined)	0	-	?	0	0
O=C(NCCc1ccc(Cl)cc1)C(=O)NCC(c1ccc2c(c1)OCO2)N1CCOCC1 (centres undefined)	0	-	0	0	0
CCCCCCC(=O)N(O)C1CC(=O)N(c2ccc(Cl)cc2)C1=O (centres undefined)	0	0	-	40µM	32µM
CSc1ccccc1C(=O)N1CCN(c2ccc(F)cc2)CC1	0	-	0	0	0
COc1ccc(-c2noc(CSCC(=O)Nc3ccc(C)cc3Br)n2)cc1OC	0	-	0	0	0
C[C@H]1C=CC(=O)C[C@H]1c1c(F)cccc1Cl	-	-	-	0	0
COc1ccc(Br)cc1CNc1ccccc1	50.1µM	0	22.4µM	?	17.8µM
C[C@@H](C(=O)Nc1ccc2ccccc2c1)[C@@H]1C[C@@]1(C)[C@@H](NC(=O)c1cnccn1)c1ccccc1	0	0	50µM	0	0
CC(C)(C)c1ccc(O)c(N=Cc2cc(Br)ccc2O)c1	0	0	1.78µM	?	3.98µM
CCOc1ccccc1CN1CCNC(=O)C1CC(=O)NCCCn1cccn1 (centres undefined)	?	-	79.4µM	0	0
CN1C(=O)C(c2nnc(Nc3cccc4ccccc34)s2)C2CC1(C)Oc1ccccc12 (centres undefined)	0	0	45µM	0	?
CCCN1Cc2cccc(C(=O)Nc3cccc(C(=O)OCC)c3)c2C1=O	-	-	0	0	0
O=C(COC(=O)C12CC3CC(CC(Br)(C3)C1)C2)NCc1ccco1	-	-	-	0	0
Cc1ccc(S(=O)(=O)N2CCCCC2)cc1NC(=O)c1cc2ccccc2o1	0	0	0[12.7 µM]	0	0
CN(CCOc1ccc(Cl)c(Cl)c1)Cc1ccccc1	?	0	-	0	20µM
O=C(CN1CCN(S(=O)(=O)c2ccc(F)c(Cl)c2)CC1)N1CCc2ccccc2C1	-	-	-	0	0
Cc1cc(OC(=O)c2ccc(Cl)cc2Cl)c([N+](=O)[O-])c(=O)[nH]1	0	0	79.4µM	0	0
SMILES	BAZ2B block	L3MBTL1 inh	G9a block	HP1b binding inh	JMJD2A Tudor
Cc1nc2ccccc2c(=O)n1-c1ccc(NC(=O)C(F)(F)F)cc1	0	-	0	0	0
CCOC(=O)C1CCN(CC(=O)Nc2cc(S(=O)(=O)N3CCCCC3)ccc2Cl)CC1	0	0	0	0	0
COc1cccc(CNC(=O)CSc2ccc(-c3ccccn3)nn2)c1	13µM	-	0	0	?
NN(Cc1ccccc1)C(=S)Nc1ccc(Cl)c(Cl)c1	0	-	0	0	0
CCN(CC)CCOC(=O)c1cccnc1	-	-	0[12.7 µM]	-	-
COc1ccc(Nc2nc(N)nc(CN3CCOCC3)n2)cc1	79µM	0	0	0	50µM
CCOc1ccc(C(=O)CC(NCc2cccs2)C(=O)O)cc1 (centres undefined)	0	0	25µM	0	89µM
Cc1ccc(S(=O)(=O)/N=C/c2c(O)ccc3ccccc23)cc1	0	0	4µM	0	?
Cc1ccc(S(=O)(=O)NC(C(=O)Oc2ccc3c(C)c(Cl)c(=O)oc3c2)c2ccccc2)cc1 (centres undefined)	0	0	7.9µM	0	0
CCC(C)NC(=O)CSc1nc2n[nH]c(C)c2c(=N)n1-c1cc(Cl)ccc1C (centres undefined)	0	-	0	0	0
COc1ccc(C(F)(F)F)cc1NC(=O)C(OC(=O)CNC(=O)c1ccccc1)c1ccccc1 (centres undefined)	-	-	-	-	0
Oc1ccc2ccccc2c1/C=N/n1cnnc1	0	0	31.6µM	0	0
COc1cccc(NS(=O)(=O)c2ccc3[nH]cc(C(=O)NC(C)c4ccccc4)c(=O)c3c2)c1 (centres undefined)	-	-	0	0	?
CCc1ccc(NC(=O)Cn2ncc3c(C)n(Cc4cccc(Cl)c4)c(C)c3c2=O)cc1	79.4µM	-	0	0	0
CN(CCOc1ccccc1Cl)Cc1ccccc1	56µM	0	10µM	?	22µM
CS(=O)(=O)c1ccc(Sc2nc3ccccc3[nH]2)c([N+](=O)[O-])c1	?	0	?	0	11µM
CC(=O)Nc1ccc(S(=O)(=O)NCC(=O)OCC(=O)N2CC(C)OC(C)C2)cc1 (centres undefined)	-	0	-	0	0
CCOc1ccccc1CNC(=O)CC(C)n1ccc(C)n1 (centres undefined)	0	-	0	0	0
Cc1ccc(Cl)cc1NC(=O)CSc1nc2ccccc2c2nc(-c3ccccc3)nn12	0	-	0	0	0
CC(C)Cn1c(=S)[nH]c2cc(Cl)ccc21	0	0	6.3µM	?	0
COc1cccc(N2CCN(Cc3ccco3)CC2)c1	?	0	-	?	8.9µM
CC(=O)N1CCc2cc(C(=O)CN3CCN(C(=O)c4ccco4)CC3)ccc21	0	0	13µM	0	0
Cc1ccc(-c2noc(CNC(=O)c3ccc(Br)o3)n2)cc1	0	-	0	0	0
Cc1ccc(NC(=O)CN2C(=O)S/C(=C\c3cccn3C)C2=O)cc1	0	0	0	0	0
COc1ccccc1/C=N/N1CCN(c2ccc(Cl)cc2)CC1	50µM	0[2.29 µM]	0[0.501 µM]	0	40µM
SMILES	BAZ2B block	L3MBTL1 inh	G9a block	HP1b binding inh	JMJD2A Tudor
CC1CCC2C(=O)N(c3ccc(C(=O)Oc4cccc5cccnc45)cc3)C(=O)C2C1 (centres undefined)	50µM	?	?	0	56µM
Cc1cc(C)c2nc(N(CCN(C)C)C(=O)c3ccc(S(=O)(=O)N(C)CC4CCCO4)cc3)sc2c1 (centres undefined)	?	-	79µM	0	?
Cc1ccc(C)c2c1cc(C)c1nnc(SCC(=O)c3cccs3)n12	0	0	13µM	0	?
Cc1ccccc1C(=O)Nc1c(C(=O)N(CCN(C)C)Cc2ccco2)oc2ccccc12	?	-	0	0	0
CCOC(=O)N1CCN(C(=O)CN(c2cccc(Cl)c2)S(=O)(=O)c2ccccc2)CC1	0	-	0	0	0
Cc1ccc(S(=O)(=O)N(C)c2ccccc2C(=O)N2CCCC2)cc1	0	-	-	0	0
COc1ccc(CC(=O)Nc2sc3c(c2C(=O)Nc2c(C)cccc2C)CCCCC3)cc1	0	-	0	0	0
O=C(/C=C/c1ccccc1)C1=C(O)C(=O)N(CCO)C1c1cccc([N+](=O)[O-])c1 (centres undefined)	0	0	?	0	0
Cn1ccc(C(=O)Nc2sc3c(c2C(N)=O)CCCCC3)n1	0	-	22µM	0	0
